About 200 (20%) of roughly 1,000 compounds were called active. Only a sample is shown. Measured potencies and affinities stand elsewhere. A number with no mark means an inactive call. No stated cut-off is given here; in the data, active means inhibition above about 55%; inactive means the rest.
The molecules below were run against Dual specificity protein phosphatase 3 (Homo sapiens) (UniProt P51452) (assay: VHR1 phosphatase inhibitors, biochemical (AID 1878)). Conditions: recombinant VHR phosphatase, fluorogenic substrate; at 13.3 µM; stronger effect = higher value.
Dual specificity protein phosphatase 3 (Homo sapiens), sequence (P51452 whole entry, looked up): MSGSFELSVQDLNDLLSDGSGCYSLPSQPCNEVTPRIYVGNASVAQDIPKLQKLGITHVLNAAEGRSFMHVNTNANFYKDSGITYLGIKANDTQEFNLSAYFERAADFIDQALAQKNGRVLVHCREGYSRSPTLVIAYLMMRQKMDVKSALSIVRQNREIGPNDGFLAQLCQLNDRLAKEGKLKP

| SMILES | inhibition |
| --- | --- |
| COc1ccc(Nc2ccc([N+](=O)[O-])cn2)cc1 | -0.2% |
| Fc1ccccc1/C=N/n1c(C2CCCCC2)n[nH]c1=S | 7.2% |
| CCCN1C2CCCC1CC(NC(=O)NC13CC4CC(CC(C4)C1)C3)C2 (stereo not given) | 25.2% |
| CCOc1ccc(C2NC(=O)c3ccccc3O2)cc1OC (stereo not given) | -17.6% |
| CCOc1ccc(CNC(=O)c2cccc(NC(=O)C3=C(C)OCCS3)c2)cc1 | 5.4% |
| Cc1cc(O)c(C=Nc2ccc(N3CCOCC3)cc2)c(C)c1Cl | 0.1% |
| Cc1ccc(/C=C2/Sc3ccc(C(=O)NCc4ccccn4)cc3NC2=O)cc1 | 93.9% (active) |
| O=C(c1ccccc1)C1CCN(C(=O)c2ccc(Cl)cc2)CC1 | -17.9% |
| COc1ccc(N(C)S(=O)(=O)c2ccc3c(c2)NC(=O)CC(=O)N3)c(OC)c1 | 7.8% |
| Cc1occc1C(=O)N1CCCC(CCC(=O)NCc2ccc(F)c(F)c2)C1 (stereo not given) | -8.6% |
| O=C(Nc1cccc(F)c1)c1ccc2ncsc2c1 | -14.9% |
| CCN1CCN(CCCNC(=O)CN2C(=O)c3cccnc3Oc3ccc(Cl)cc32)CC1 | 14% |
| Cc1ccc(N=Nc2cc(C)ccc2O)c(C)c1 | 0.1% |
| CCn1cc(CCC(=O)NCCN2CCOCC2)c2ccccc21 | -13.7% |
| O=C(N/N=C/c1ccncc1)c1cccc(S(=O)(=O)Nc2ccc(Cl)cc2)c1 | 98.9% (active) |
| O/N=C/c1ccc2cccc(OCc3ccccc3)c2n1 | -5.4% |
| CCc1ccc(CN(C)C(=O)c2ccc3c(c2)OCCO3)cc1 | 11.2% |
| CC1=C(C(=O)OC(C)C)C(c2ccc3c(c2)OCO3)NC(=O)N1 (stereo not given) | -7.6% |
| Cc1ccc(-c2[nH]ncc2C(=O)c2ccccc2C)c(O)c1 | -9% |
| O=C(c1cc(F)c(F)c(F)c1F)N1CCN(Cc2ccc3c(c2)OCO3)CC1 | -6.3% |
| Oc1cc(Br)ccc1C=Nc1ccc(N2CCCCC2)cc1 | -10% |
| CCCN1CCC(NC(=O)CC2C(=O)NCCN2Cc2ccccc2C)CC1 (stereo not given) | -11.6% |
| O=[N+]([O-])c1ccc(N2N=C(c3ccccc3)CC2c2ccccc2O)cc1 (stereo not given) | 6% |

| SMILES | inhibition |
| --- | --- |
| Cc1ccccc1CCN1CCCC(CN(C)C(=O)C(=O)c2ccco2)C1 (stereo not given) | 9.9% |
| O=[N+]([O-])c1ccc(Oc2cccc3cccnc23)c(Cl)c1 | -14.5% |
| CC(=O)N1CC(=O)Nc2ccc(F)cc2C1c1ccccc1 (stereo not given) | 32.3% |
| O=S(=O)(c1ccccc1)N1CCn2c(nc3ccccc32)C1 | -0.8% |
| CCOCCCNC(=O)C1CC(=O)N(CCc2ccccc2)C1 (stereo not given) | 15% |
| COc1ccc(/C=C/C(=O)NC(=S)Nc2cc([N+](=O)[O-])ccc2O)cc1OC | 95.7% (active) |
| CC(Cc1ccccc1)N1C(=O)c2ccccc2C1=O (stereo not given) | -2.4% |
| Cc1ccc(N2CCN(c3ncccc3[N+](=O)[O-])CC2)c(C)c1 | 8.1% |
| COc1nc(C)cc(C)c1S(=O)(=O)c1ccccc1 | 6.1% |
| O=C(c1ccc(CS(=O)c2ccccc2Cl)o1)N1CCN(c2ccccc2)CC1 (stereo not given) | 2.8% |
| COc1c(C(=O)Nc2ccc3[nH]c(=O)[nH]c3c2)cc2ccccc2c1Br | 13.6% |
| COc1ccc2c(c1)cc(C(=O)N[C@@H](Cc1ccccc1)C(=O)N[C@@H](C)C(=O)O)n2C | -10.4% |
| Cc1c(NC(=O)c2ccc(Cl)c(S(=O)(=O)N3CCCCC3)c2)c(=O)n(-c2ccccc2)n1C | -10.6% |
| CC(C(=O)NCCCc1ccccc1)n1cccc1C(=O)c1ccccc1 (stereo not given) | 17.1% |
| CS(=O)(=O)NN1C(=O)c2ccccc2NC1c1ccccc1F (stereo not given) | -7.9% |
| O=C1COc2ccc(S(=O)(=O)N3CCC(C(=O)NCc4ccc(F)cc4)CC3)cc2N1 | -1.8% |
| CC1Sc2ccc(S(=O)(=O)CCC(=O)N(C)Cc3ccco3)cc2NC1=O (stereo not given) | -2.5% |
| O=C(c1cc(C2CC2)on1)N1CCCC(N2CCN(c3ccc(F)cc3)CC2)C1 (stereo not given) | 0.4% |
| CC(NC(=O)COc1ccc(/C=N/NC(=O)CO)cc1)c1ccccc1 (stereo not given) | 1.2% |
| CSc1ncccc1C(=O)NC1CCN(Cc2ccccc2)CC1 | 2.3% |
| Cc1ccc(S(=O)(=O)N(C)C)cc1NC(=S)N(C)C1CCN(C)CC1 | -3.6% |
| CCN(CC)CCCNC(=O)c1ccc(CS(=O)(=O)c2ccccc2OC)o1 | -2.3% |
| CN(C)c1nc(N(C)C)nc(N(C#N)Cc2ccc(Cl)cc2)n1 | 2% |

| SMILES | inhibition |
| --- | --- |
| O=C(COc1ccccc1)Nc1ccncc1Cl | 8.7% |
| CS(=O)(=O)C1=NSC2=NC(=O)/C(=C\c3cccn3-c3ccc(Cl)cc3)C(=N)N21 | 86.4% (active) |
| CC(Oc1ccc2ccc(=O)oc2c1)C(=O)NC1CC(C)(C)NC(C)(C)C1 (stereo not given) | -2.5% |
| O=C(Nc1cc(-c2nc3ncccc3o2)ccc1Cl)c1cccs1 | -1.1% |
| COc1cc(NC(=O)CCc2nnc3ccc(N4CCCCC4)nn23)cc(OC)c1OC | -6.5% |
| CCOc1ccccc1NC(=O)C1CCN(C(=O)c2cccs2)CC1 | -20.3% |
| CCC(=O)NC1=C(Nc2ccc(N)cc2)C(=O)c2ccccc2C1=O | -7.2% |
| CCOc1ccc(-n2c(SCC(=O)N3CCc4ccccc43)nnc2-c2c[nH]c3ccccc23)cc1 | 83.6% (active) |
| O=C(NCCc1ccc(Cl)cc1)c1ccc2nccnc2c1 | 6.7% |
| CC(C)Cn1c(=O)c2ccccc2n2c(CCC(=O)NC3CCN(Cc4ccccc4)CC3)nnc12 | 17.9% |
| Cc1cccc(-n2c(N)c(C(=O)N3CCN(C)CC3)sc2=S)c1 | 36.6% |
| CCOCCCNC(=O)c1cn(C)c2ccc(S(=O)(=O)N3CCCCC3)cc2c1=O | 12.7% |
| CSc1ncc(C(=O)Nc2ccccc2C)c(C)n1 | 6.2% |
| Cc1sc2ncn(CC(=O)N3CCCC(C)C3)c(=O)c2c1S(=O)(=O)N1CCCCC1 (stereo not given) | 7.1% |
| Cc1ccc(Oc2coc3cc(O)ccc3c2=O)cc1 | 1% |
| CCN(CC(=O)Nc1ccc2c(c1)OCCO2)C(=O)COc1ccc(C)cc1 | 7.4% |
| COc1cc(NC(=O)CN2CCN(c3ccccn3)CC2)cc(OC)c1OC | 6% |
| Cc1ccc(-c2nn3c(C)nnc3s2)cc1NC(=O)c1ccc(-c2ccc(Cl)cc2Cl)o1 | 99.7% (active) |
| O=c1[nH]c2ccc(NS(=O)(=O)c3ccc(F)c(Cl)c3)cc2[nH]1 | -7.2% |
| CCOC(=O)c1c(C)n(CCOc2ccccc2)c2ccc(O)cc12 | 14.4% |
| CCC(=O)N1CCN=C1SCc1cccc(F)c1 | 0.5% |
| O=C(O)c1ccc(N2C(=O)/C(=C/c3ccc(-c4ccc([N+](=O)[O-])cc4)o3)C=C2c2ccccc2)cc1 | 99% (active) |
| COc1cc(/C=C2\SC(=O)N(Cc3ccc(F)cc3)C2=O)cc([N+](=O)[O-])c1O | 53% (active) |

| SMILES | inhibition |
| --- | --- |
| Cc1ccc(NC(=O)COC(=O)c2nn(C)cc2Cl)cc1 | -0.7% |
| CCc1cc(=O)oc2c(C)c(OCC(=O)NCCCN3CCOCC3)ccc12 | 3.5% |
| O=c1c2cnn(-c3ccc(F)cc3)c2ncn1Cc1cccnc1 | -6.2% |
| CCc1cc2c(C)ccc(C)c2nc1SCC(=O)Nc1c[nH]c(=O)[nH]c1=O | 27.1% |
| COc1ccc2nc(C)cc(SCC(=O)N/N=C/c3c(OC)ccc4ccccc34)c2c1 | 92% (active) |
| O=C(Nc1cc([N+](=O)[O-])ccc1O)c1cccc(C(=O)Nc2cc([N+](=O)[O-])ccc2O)c1 | 98.4% (active) |
| CCOC(=O)c1ccc(NC(=O)CSc2nnc(CNC(=O)c3ccco3)o2)cc1 | 28.4% |
| O=C(CCNC(=O)N1CC(=O)Nc2ccccc21)Nc1cccc(Cl)c1 | 2% |
| Cc1ccc2nc(NC(=O)C3CC3C)sc2c1 (stereo not given) | -7.4% |
| C/C(=N\NC(=O)c1ccc(OC2OCCOC2Oc2ccc(C(=O)N/N=C(\C)c3ccncc3)cc2)cc1)c1ccncc1 (stereo not given) | 92.7% (active) |
| O=C(Cn1c2ccccc2c2nc3n(c(=O)c21)CCS3)N1CCCC1 | -3.8% |
| COC(=O)[C@@]1(Cc2ccc(F)cc2)[C@H]2c3cc(C(=O)N4CCCC4)n(CCc4ccccn4)c3C[C@H]2CN1C(=O)c1ccccc1 | -0.9% |
| CC(=O)c1ccc(NC(=O)CCn2c(=S)oc3ccccc32)cc1 | 40.7% |
| COc1ccc(N2CCN(c3ncnc4scc(-c5ccccc5)c34)CC2)cc1 | 16.6% |
| CC1CC(C)CN(CCCNC(=O)CCC(=O)N2CC(C)Oc3ccccc32)C1 (stereo not given) | -2.6% |
| CSCCNC(=O)c1ccc2nc(Cc3ccccc3F)oc2c1 | -8.6% |
| Cc1nn(CC(=O)NCCCN2CCCCC2)c(=O)c2cc(-c3ccccc3)nn12 | 22.8% |
| O=C(CSc1nc(-c2ccc(F)cc2)nc2c1Cc1ccccc1O2)Nc1cccc(C(=O)O)c1 | 96.6% (active) |
| Cc1cc(NC(=O)CCSc2ccc(Cl)cc2)no1 | 2.1% |
| Cc1ccc(C(=O)O)cc1-c1ccc(/C=C2\SC(=O)N(CC(=O)Nc3ccccc3)C2=O)o1 | 45.6% |
| CCc1nnc(NC(=O)COc2ccc3c(c2)OCO3)s1 | 5.7% |

From PubChem BioAssay AID1878 (Sanford-Burnham Center for Chemical Genomics, 2009)
